Assay results taken from ChEMBL document CHEMBL3988442, “University of Dundee, Small-Polar-MMV Screening Library” (2021).
Among all 85,000 compounds or so, about 440 (0.52%) showed an effect of 50% or more. The full list was thinned out, with strong results kept by preference.

Experiment: In vitro enzyme assay to detect hydrolysis of chlorophenol red-beta-D-[…] directly proportional to the number of Toxoplasma stably expressing beta-galactosidase
Assay type: functional, organism-based, Toxoplasma gondii
Design: scale not given: in the data most compounds retested in dose-response had high values

Cc1ccc(CN(CCCn2ccnc2)Cc2c(F)cccc2F)s1.O=C(O)CC(O)(CC(=O)O)C(=O)O
Percent Effect (10 µM): 36.95%

NCCCn1nc2ccccn2c1=O
Percent Effect (50 µM): 7.053%

Cc1ccc(C(=O)Nc2c(C(=O)N(C)C)nn(C)c2C)cc1C
Percent Effect (10 µM): 61.35%

N#CCCNC(=O)CN1CCCC1
Percent Effect (50 µM): 96.45%

NC(=O)C[C@@H](N)c1ccccc1Cl
Percent Effect (50 µM): 50.18%

CC(=O)c1c(C)nn(CC(=O)Nc2ccc(Br)cc2)c1C
Percent Effect (10 µM): 96.91%

CCn1ncc(-c2cc(C(F)(F)F)nc(N3CCC(N)CC3)n2)c1C
Percent Effect (10 µM): 74.85%

Cc1ccc(F)cc1C(=O)NC1CCCNC1 (centres undefined)
Percent Effect (50 µM): 83.09%

COc1cccc(CNCC2CN(C)CCO2)c1 (centres undefined)
Percent Effect (10 µM): -20.59%

CCn1ncnc1CN1CCCC2(C1)CN(C)C(=O)O2 (centres undefined)
Percent Effect (50 µM): -8.186%

Clc1ccc2nc(N3CCC(NCCCC4CCOC4)CC3)sc2c1 (centres undefined)
Percent Effect (10 µM): -1.385%

CN(C1CCCCC1)S(=O)(=O)N1CCNCC1
Percent Effect (50 µM): 5.411%

CC(C)C(NC(=O)c1ccco1)C(=O)N1CCOCC1 (centres undefined)
Percent Effect (50 µM): -3.141%

CNCc1ccc(N)nc1
Percent Effect (50 µM): 63.11%

CC(Cc1ccco1)NS(=O)(=O)N1CCOCC1 (centres undefined)
Percent Effect (50 µM): 99.87%

O=C(c1cnsn1)N1CCN(C2CC2)C(=O)C1
Percent Effect (50 µM): 91.53%

CC(C)C(=O)N1CCN(c2ncnc3cc4c(cc23)OCCO4)CC1
Percent Effect (10 µM): 49.63%

Cc1oc(-c2ccoc2)nc1CN1CCC[C@H]1CO
Percent Effect (10 µM): 75.83%

O=C(COc1ccc2c(c1)OCO2)NCc1ccco1
Percent Effect (10 µM): -39.93%

CNC(=O)CN1CCC(NC(=O)c2cccs2)CC1
Percent Effect (50 µM): -6.649%

CCOCC(=O)N(Cc1ccc(O)c(OC)c1)C1CC1
Percent Effect (50 µM): -4.406%

O=C(Nc1cccc(F)c1)NC1CCN(Cc2ccncc2)CC1
Percent Effect (10 µM): 6.4%

O=C(CN1CCNCC1)c1ccccc1Cl
Percent Effect (50 µM): -6.338%

COCCN(CCC#N)S(=O)(=O)c1ncn(C)c1Cl
Percent Effect (50 µM): 2.241%

COC(=O)c1[nH]cc(-c2ccccc2)c1N
Percent Effect (50 µM): 60.81%

CCN1C[C@H]2CCN(C(C)=O)CC[C@H]2S1(=O)=O
Percent Effect (10 µM): -1.674%

CCC(C)Oc1ccc(CNCCNS(C)(=O)=O)cc1Cl (centres undefined)
Percent Effect (10 µM): 19.69%

Cc1cc(C)n(CC2CCCN2CCS(C)(=O)=O)n1 (centres undefined)
Percent Effect (10 µM): -2.075%

CC(C)Cn1cc(NC(=O)N2CCCC2)cn1
Percent Effect (10 µM): -15.58%

O=S(=O)(c1ccc2c(c1)OCCO2)N1CCc2ccccc2C1
Percent Effect (10 µM): 3.262%

CCCc1cc(=O)[nH]c(-n2nc(-c3cccs3)cc2N)n1
Percent Effect (10 µM): 36.6%

CN(C)CCNCC1CCOC(C)(C)C1 (centres undefined)
Percent Effect (10 µM): 12.77%

Cn1nc(-c2nc(C(C)(C)C)no2)ccc1=O
Percent Effect (50 µM): 3.371%

O=C(NCCN1CCOCC1)c1cc(-c2ccc(Cl)s2)[nH]n1
Percent Effect (10 µM): 52.66%

Cc1ccccc1CC(=O)N(C)C
Percent Effect (50 µM): -4.007%

CC(O)CNC(=O)NCc1cccnc1OC1CCCC1 (centres undefined)
Percent Effect (10 µM): -1.891%

N#CCc1ccc(CO)cc1
Percent Effect (50 µM): -0.5268%

Cc1noc(C)c1CNC(=O)c1csc(S(N)(=O)=O)c1
Percent Effect (50 µM): -3.715%

COc1ccc(-c2cc(CNc3ncnc4c3CCNCC4)no2)cc1
Percent Effect (10 µM): 5.898%

C=C/C=c1\c(=C/C)oc2c(NCc3ccccc3)ncnc12
Percent Effect (10 µM): 26.91%

COc1ccccc1NCC(=O)NCC(C)(O)C(C)C (centres undefined)
Percent Effect (50 µM): 0.7495%

C1CC(COCCc2noc(C3CNC3)n2)CCO1
Percent Effect (50 µM): 31.48%

Cc1n[nH]c(SCCN)n1
Percent Effect (50 µM): 7.335%

COc1ccc(N2Cc3nc(N4CCCC4)ncc3C2=O)cc1Cl
Percent Effect (10 µM): -14.31%

O=C1c2ccc(F)cc2C(=O)N1Cc1ccccn1
Percent Effect (50 µM): -3.473%

Cc1noc(C)c1COC1CCNC1 (centres undefined)
Percent Effect (50 µM): 7.368%

c1ccc(-c2nn3c(CN4CCOCC4)nnc3s2)nc1
Percent Effect (10 µM): 71.31%

CC(C)OCc1nc(C(C)N)no1 (centres undefined)
Percent Effect (50 µM): -1.581%

Cc1ncc(CNC(C)(C)CO)c2cc(C(=O)c3ccc(Br)cc3)oc12
Percent Effect (10 µM): 20.02%

O=c1cc(CN2CCOCC2)nc2sccn12
Percent Effect (50 µM): 2.592%

COc1ccc(OC)c(N2C(=O)CCC2=O)c1
Percent Effect (50 µM): -4.608%

C[C@@H]1CNC[C@H]1c1nc(-c2ccncc2)no1
Percent Effect (50 µM): 1.432%

CC(=O)Nc1ncc(S(=O)(=O)Nc2cccc(C)c2)s1
Percent Effect (10 µM): 60.94%

Cc1cc(C(=O)N(C)Cc2cccs2)nc(N2CCCC2)n1
Percent Effect (10 µM): 6.801%

Cc1nccc(C(=O)NCC(C)(C)CN(C)C)n1
Percent Effect (50 µM): 2.804%

Cc1cc(Br)oc1C(=O)NCCOC(N)=O
Percent Effect (50 µM): -2.351%

Cc1nc(C2(O)CCCNCC2)sc1CCOc1ccccc1.Cl (centres undefined)
Percent Effect (10 µM): -8.75%

CC(C)(C)OC(=O)NCCCOC1CCNCC1
Percent Effect (50 µM): 10.6%

NCC(c1ccc(Cl)cc1)N1CCc2sccc2C1 (centres undefined)
Percent Effect (10 µM): 32.54%

O=C(NCc1n[nH]c(=O)[nH]1)C1COc2ccccc21 (centres undefined)
Percent Effect (50 µM): -1.703%

Cc1c(S(=O)(=O)NC2CC2)cc2c(C)cc(=O)n3c2c1CCC3
Percent Effect (10 µM): 69.29%

Cc1cc(C(=O)NCc2ccco2)nn1C
Percent Effect (10 µM): 56.09%

CCN(Cc1nonc1C)C(=O)c1cc(C(F)(F)F)nn1C
Percent Effect (10 µM): 29.16%

CC(C)(C)OC(=O)NCCC(=O)NCC(O)c1cccc(F)c1 (centres undefined)
Percent Effect (10 µM): -9.599%

CCC(C)(O)CCN (centres undefined)
Percent Effect (50 µM): 17.18%

C1CC(c2noc(C3CC3)n2)CN(CCOCC2CC2)C1 (centres undefined)
Percent Effect (10 µM): 10.99%

Cn1nccc1C(N)=O
Percent Effect (50 µM): -25%

Cc1ccc(C(CCNCCCN(C)C)C2CCOC(C)(C)C2)cc1.O=C(O)C(=O)O (centres undefined)
Percent Effect (10 µM): 86.28%

COc1c(CNC2CCOc3c(Cl)cccc32)c(C(C)C)nn1C (centres undefined)
Percent Effect (10 µM): 50.26%

CCC=C(C)C(=O)NCC(C)N1CCN(CC)CC1 (centres undefined)
Percent Effect (50 µM): 11.7%

O=C(CN1CCN(C(=O)c2ccco2)CC1)NC1CC1
Percent Effect (50 µM): 54.85%

O=C(OCCOc1cccnc1)C1CC1
Percent Effect (50 µM): 43.8%

O=C(c1cnccn1)N1CCC(CN2CCOCC2)CC1
Percent Effect (10 µM): 17.94%

CCC(C)C(=O)NCCCn1nc(C)cc1C (centres undefined)
Percent Effect (10 µM): 6.68%

CNc1ncc2c(n1)CN(CCc1ccc(F)cc1)C2=O
Percent Effect (10 µM): -13.73%

CC(C)n1nc2c(cc1=O)CN(c1ncnc3sccc13)CC2
Percent Effect (10 µM): 1.477%

CN(C)CC1CN(Cc2nc(-c3cccnc3)no2)CCO1 (centres undefined)
Percent Effect (10 µM): 12.35%

O=C(NCC(O)C1CCCCC1)[C@@H](O)c1ccccc1 (some centres undefined)
Percent Effect (50 µM): -2.815%

Cc1nc(CC(=O)NCc2csc(N3CCCC3)n2)cs1
Percent Effect (10 µM): -6.671%

Cc1cccc(OCc2ccc(C(=O)N3N=CCC3(O)C(F)(F)F)o2)c1 (centres undefined)
Percent Effect (10 µM): 93.63%

N#CC1CCN(C(=O)c2ccc(SCCO)cc2)CC1
Percent Effect (50 µM): -14.8%

CC(=O)N1CCC(c2n[nH]cc2-c2ccnc(N)c2)C1 (centres undefined)
Percent Effect (10 µM): 20.34%

COC(=O)C1CCN(C(=O)C2CCCO2)CC1 (centres undefined)
Percent Effect (50 µM): -8.272%

CC(=O)Nc1ncc(S(=O)(=O)Nc2cccc(O)c2)s1
Percent Effect (10 µM): 62.29%
